Measurements as given in PubChem BioAssay (EPA / NIEHS).
Where “and” joins values, the source holds several entries; their conditions need not be identical. Equal entries are not always repeated. Where a structure was tested more than once in an assay, its records may differ in their call. Calls of active or inactive are those of the source. Rule for the calls: active = hit-call score of the fitted dose curve at least 0.9, where 1 is the maximum; inactive = score below 0.9.

assay: BSK_hDFCGF_Proliferation: Cell Proliferation Assessment in the BioMAP Diversity Plus: hDFCGF Assay (AID 2283059); details: primary human foreskin fibroblasts;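 note: curves fitted for both rise and fall of signal versus DMSO baseline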
Experimental: BSK_hDFCGF is a cell-based, multiplexed-readout assay that uses foreskin fibroblast, a human skin primary cell, with measurements taken at 24 hours after chemical dosing in a 96-well plate.BSK_hDFCGF_Proliferation is an assay component measured in the BSK_hDFCGF assay. It measures […] related to cell proliferation using Sulforhodamine staining technology.Data from the assay component BSK_hDFCGF_Proliferation was analyzed into 1 assay endpoint. This assay endpoint, BSK_hDFCGF_Proliferation, was analyzed with bidirectional fitting relative to DMSO as the negative control and baseline of activity. Using a type of viability reporter, measures of total protein for gain or loss-of-signal activity can be used to understand the viability at the cellular-level. Furthermore, this assay endpoint can be referred to as a secondary readout, because this assay has produced multiple assay endpoints where this one serves a viability function. To generalize the intended target to other relatable targets, this assay endpoint is annotated to the cell cycle intended target family, where the subfamily is proliferation.
The levels of cell surface (or secreted, indicated by the prefix "s") biomarker endpoints were measured by ELISA. Overt cytotoxicity to cells in confluent adherent cultures (all systems other than the BT system) was assessed by measuring total protein levels using sulforhodamine B (SRB) staining in parallel cultures at the time of biomarker measurements, indicated as SRB endpoints. For proliferation assays for adherent cell types, individual cell types are cultured at sub-confluence and relative cell numbers quantified by SRB staining at time points optimized for each system (48 h: 3C and CASM3C systems; 72 h: BT and HDF3CGF systems; 96 h: SAg system). SRB was performed by staining cells with 0.1% SRB after fixation with 10% TCA and reading wells at 560 nm.Viability and proliferation of PBMC (T cells) was quantified by Alamar Blue reduction for the SAg and BT systems. For PBMC viability (referred to as PBMC Cytotoxicity within the assay endpoint names), cells were plated (75,000/well in a 96-well plate) and then chemical samples added for 1 h before addition of activators, SEB and TSST-1 (20 ng/mL final concentration each). Cells were incubated for 90 h. Then, Alamar Blue (20 uL/well) (Invitrogen, Cat DAL1100) was added for 6 h, and the plates were read with a fluorescence microplate reader at 546/580 nm (excitation/emission). For PBMC proliferation, cells were plated and activated as above but incubated for only 16 h prior to addition of Alamar Blue. Plates were read after 6 h.

Structure (SMILES)	AC50	outcome
C[C@H]1[C@H](c2ccc(Cl)cc2)SC(=O)N1C(=O)NC1CCCCC1	9.3 µM (active)	–
CCS(=O)(=O)c1cccnc1S(=O)(=O)NC(=O)Nc1nc(OC)cc(OC)n1	–	inactive
COc1cc(OC)nc(NC(=O)NS(=O)(=O)c2cc(NC=O)ccc2C(=O)N(C)C)n1	–	inactive
COC(=O)c1ccccc1S(=O)(=O)NC(=O)N(C)c1nc(C)nc(OC)n1	–	inactive
CCc1ccc(C(=O)NN(C(=O)c2cc(C)cc(C)c2)C(C)(C)C)cc1	–	inactive
CCCN(CCC)c1c([N+](=O)[O-])cc(C(F)(F)F)cc1[N+](=O)[O-]	29.6 µM (active)	–
ClC1C(Cl)C(Cl)C(Cl)C(Cl)C1Cl (stereo not given)	28.1 µM (active) and 24.6 µM (active)	inactive
CNC(=O)CSP(=S)(OC)OC	–	inactive
CC1(C)C(C=C(Cl)Cl)C1C(=O)OC(C#N)c1ccc(F)c(Oc2ccccc2)c1 (stereo not given)	13.2 µM (active)	–
O=C(O)COc1ccc(Cl)cc1Cl	–	inactive
CCN(CC)C(=O)SCc1ccc(Cl)cc1	–	inactive
O=C(O)C(F)(F)C(F)(F)C(F)(F)C(F)(F)C(F)(F)C(F)(F)C(F)(F)F	8.07 µM (active)	inactive
CCOCN(C(=O)CCl)c1c(C)cccc1CC	14.5 µM (active)	–
CC(C)N(C(=O)COc1nnc(C(F)(F)F)s1)c1ccc(F)cc1	15.9 µM (active)	–
C#CCN1C(=O)COc2cc(F)c(N3C(=O)C4=C(CCCC4)C3=O)cc21	–	inactive
COc1nn(CSP(=S)(OC)OC)c(=O)s1	–	inactive
[2H]C1([2H])[n+]2ccccc2-c2cccc[n+]2C1([2H])[2H]	8.95 µM (active)	–
CCC(C)(NC(=O)c1cc(Cl)c(C)c(Cl)c1)C(=O)CCl (stereo not given)	4.14 µM (active)	–
N#CN	–	inactive

Structure (SMILES)	AC50	outcome
N#Cc1c(Cl)c(Cl)c(Cl)c(C#N)c1Cl	0.148 µM (active)	–
CCC(C)(C)C(=O)OC1=C(c2ccc(Cl)cc2Cl)C(=O)OC12CCCCC2	4.67 µM (active)	–
CCOC1Oc2ccc(OS(C)(=O)=O)cc2C1(C)C (stereo not given)	–	inactive
CCOc1nc(NC)nc(NC(=O)NS(=O)(=O)c2ccccc2C(=O)OC)n1	–	inactive
COP(=O)(OC)OC=C(Cl)Cl	–	inactive
O=S1OCC2C(CO1)C1(Cl)C(Cl)=C(Cl)C2(Cl)C1(Cl)Cl (stereo not given)	23.2 µM (active)	–
CN1CSC(=S)N(C)C1	13.5 µM (active)	–
COC(=O)c1ccccc1CS(=O)(=O)NC(=O)Nc1nc(OC)cc(OC)n1	–	inactive
OCCOc1ccccc1	–	inactive
O=S(=O)(O)C(F)(F)C(F)(F)C(F)(F)C(F)(F)C(F)(F)C(F)(F)C(F)(F)C(F)(F)F	–	inactive
O=[N+]([O-])c1c(Cl)c(Cl)c(Cl)c(Cl)c1Cl	19.7 µM (active)	–
O=C(O)CCCOc1ccc(Cl)cc1Cl	–	inactive
O=[N+]([O-])/N=C1\NCCN1Cc1ccc(Cl)nc1	–	inactive
CC(C)(C)C(O)/C(=C\c1ccc(Cl)cc1Cl)n1cncn1 (stereo not given)	29.8 µM (active)	–
CNC(=O)/C=C(\C)OP(=O)(OC)OC	–	inactive
CCC(C)Nc1c([N+](=O)[O-])cc(C(C)(C)C)cc1[N+](=O)[O-] (stereo not given)	20 µM (active)	–
CC(C)OC(=O)Nc1cccc(Cl)c1	–	inactive
O=C(NC(=O)c1c(F)cccc1F)Nc1ccc(OC(F)(F)C(F)OC(F)(F)F)c(Cl)c1 (stereo not given)	–	inactive
Oc1ccc(Cl)cc1Cc1ccccc1	7.84 µM (active) [middle of 7 runs]	–
